This passage reports growth results from PubChem BioAssay (NCI).

Each structure is given as a SMILES string. Compounds without any hit were thinned out: in the full panel of roughly 83,000, 20% have a hit.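 Note: values are percent growth. 100 is the growth of untreated cells, values between 100 and 0 indicate rising inhibition; between -100 and 0 indicates cell death.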 Values without a mark were called inactive. Activity calls are given as the source filed them. How the source made its calls: active means growth percent below 10; inactive means the rest.

The assay concerns HL-60(TB) leukemia. The assay can be described thus: NCI-60 one-dose screen, 48 h (100 = growth as untreated, 0 = no growth, -100 = all killed). The conditions noted are these: 10 µM unless noted.
For the compound `CC(C)(C)Nc1nc2c(OCCc3ccccc3)cccn2c1-c1ccc(O)cc1`, the growth was -9.89% (active).

With `O=C(CSc1nc2ccccc2c(=O)n1-c1ccc(Cl)c(Cl)c1)Nc1ccc(S(=O)(=O)Nc2ccc(Cl)nn2)cc1`, the growth was 106%.

For `Cn1nc(Nc2ccccc2)c(C(=O)NN)c1N`, the growth was 105%.

For the compound `CCOC(=O)c1c(NCC(=O)Nc2ccc(Br)cc2)sc2c1CCCC2`, the growth was 28.9%.

In the case of `C#C[C@]1(O)CC[C@H]2[C@@H]3CC=C4c5sc(-c6ccc(OC)cc6)nc5CC[C@]4(C)[C@H]3CC[C@@]21C`, the growth is 21.1%.

Consider `COc1ccc(-c2cc(-c3cccc4ccccc34)n3c(n2)nc2ccccc23)cc1`, for which the growth was -0.785% (active).
